Assay results from the supplement of paper PMC11732987, “Enantioselective OTUD7B fragment discovery through chemoproteomics screening and high-throughput optimisation” (Communications Chemistry, 2025).

compound: CN(Cc1cccc(OCc2ccccc2C)c1)C(=O)CCl; experiment: log2 ratio of Biotin-Ahx-Ub-VS probe labelling (compound/DMSO); higher = less target engagement, active = hit call of the paper (q ≤ 0.05, log2 ratio ≤ -1); settings: compound concentration: 50uM; treatment time: 3 h
Procedure: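 Round 2 competitive ABPP in HEK293T lysate. Purified HTC-D2B compounds were tested at 50 and 200 µM for 3 h, followed by Biotin-Ahx-Ub-VS enrichment and diaPASEF LC-MS/MS. Values are the average log2 ratio (compound/DMSO) from an unpaired t-test (n=3 treated, n=26 DMSO).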

Sequence of UniProt P09936 (P09936 whole entry, looked up): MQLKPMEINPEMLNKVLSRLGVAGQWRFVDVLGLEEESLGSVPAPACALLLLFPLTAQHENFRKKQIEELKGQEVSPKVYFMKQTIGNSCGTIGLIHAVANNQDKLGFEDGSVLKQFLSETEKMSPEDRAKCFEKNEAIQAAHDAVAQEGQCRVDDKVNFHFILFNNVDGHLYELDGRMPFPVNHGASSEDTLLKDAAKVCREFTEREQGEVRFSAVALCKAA
Sequence of UniProt Q93008 (Q93008 whole entry): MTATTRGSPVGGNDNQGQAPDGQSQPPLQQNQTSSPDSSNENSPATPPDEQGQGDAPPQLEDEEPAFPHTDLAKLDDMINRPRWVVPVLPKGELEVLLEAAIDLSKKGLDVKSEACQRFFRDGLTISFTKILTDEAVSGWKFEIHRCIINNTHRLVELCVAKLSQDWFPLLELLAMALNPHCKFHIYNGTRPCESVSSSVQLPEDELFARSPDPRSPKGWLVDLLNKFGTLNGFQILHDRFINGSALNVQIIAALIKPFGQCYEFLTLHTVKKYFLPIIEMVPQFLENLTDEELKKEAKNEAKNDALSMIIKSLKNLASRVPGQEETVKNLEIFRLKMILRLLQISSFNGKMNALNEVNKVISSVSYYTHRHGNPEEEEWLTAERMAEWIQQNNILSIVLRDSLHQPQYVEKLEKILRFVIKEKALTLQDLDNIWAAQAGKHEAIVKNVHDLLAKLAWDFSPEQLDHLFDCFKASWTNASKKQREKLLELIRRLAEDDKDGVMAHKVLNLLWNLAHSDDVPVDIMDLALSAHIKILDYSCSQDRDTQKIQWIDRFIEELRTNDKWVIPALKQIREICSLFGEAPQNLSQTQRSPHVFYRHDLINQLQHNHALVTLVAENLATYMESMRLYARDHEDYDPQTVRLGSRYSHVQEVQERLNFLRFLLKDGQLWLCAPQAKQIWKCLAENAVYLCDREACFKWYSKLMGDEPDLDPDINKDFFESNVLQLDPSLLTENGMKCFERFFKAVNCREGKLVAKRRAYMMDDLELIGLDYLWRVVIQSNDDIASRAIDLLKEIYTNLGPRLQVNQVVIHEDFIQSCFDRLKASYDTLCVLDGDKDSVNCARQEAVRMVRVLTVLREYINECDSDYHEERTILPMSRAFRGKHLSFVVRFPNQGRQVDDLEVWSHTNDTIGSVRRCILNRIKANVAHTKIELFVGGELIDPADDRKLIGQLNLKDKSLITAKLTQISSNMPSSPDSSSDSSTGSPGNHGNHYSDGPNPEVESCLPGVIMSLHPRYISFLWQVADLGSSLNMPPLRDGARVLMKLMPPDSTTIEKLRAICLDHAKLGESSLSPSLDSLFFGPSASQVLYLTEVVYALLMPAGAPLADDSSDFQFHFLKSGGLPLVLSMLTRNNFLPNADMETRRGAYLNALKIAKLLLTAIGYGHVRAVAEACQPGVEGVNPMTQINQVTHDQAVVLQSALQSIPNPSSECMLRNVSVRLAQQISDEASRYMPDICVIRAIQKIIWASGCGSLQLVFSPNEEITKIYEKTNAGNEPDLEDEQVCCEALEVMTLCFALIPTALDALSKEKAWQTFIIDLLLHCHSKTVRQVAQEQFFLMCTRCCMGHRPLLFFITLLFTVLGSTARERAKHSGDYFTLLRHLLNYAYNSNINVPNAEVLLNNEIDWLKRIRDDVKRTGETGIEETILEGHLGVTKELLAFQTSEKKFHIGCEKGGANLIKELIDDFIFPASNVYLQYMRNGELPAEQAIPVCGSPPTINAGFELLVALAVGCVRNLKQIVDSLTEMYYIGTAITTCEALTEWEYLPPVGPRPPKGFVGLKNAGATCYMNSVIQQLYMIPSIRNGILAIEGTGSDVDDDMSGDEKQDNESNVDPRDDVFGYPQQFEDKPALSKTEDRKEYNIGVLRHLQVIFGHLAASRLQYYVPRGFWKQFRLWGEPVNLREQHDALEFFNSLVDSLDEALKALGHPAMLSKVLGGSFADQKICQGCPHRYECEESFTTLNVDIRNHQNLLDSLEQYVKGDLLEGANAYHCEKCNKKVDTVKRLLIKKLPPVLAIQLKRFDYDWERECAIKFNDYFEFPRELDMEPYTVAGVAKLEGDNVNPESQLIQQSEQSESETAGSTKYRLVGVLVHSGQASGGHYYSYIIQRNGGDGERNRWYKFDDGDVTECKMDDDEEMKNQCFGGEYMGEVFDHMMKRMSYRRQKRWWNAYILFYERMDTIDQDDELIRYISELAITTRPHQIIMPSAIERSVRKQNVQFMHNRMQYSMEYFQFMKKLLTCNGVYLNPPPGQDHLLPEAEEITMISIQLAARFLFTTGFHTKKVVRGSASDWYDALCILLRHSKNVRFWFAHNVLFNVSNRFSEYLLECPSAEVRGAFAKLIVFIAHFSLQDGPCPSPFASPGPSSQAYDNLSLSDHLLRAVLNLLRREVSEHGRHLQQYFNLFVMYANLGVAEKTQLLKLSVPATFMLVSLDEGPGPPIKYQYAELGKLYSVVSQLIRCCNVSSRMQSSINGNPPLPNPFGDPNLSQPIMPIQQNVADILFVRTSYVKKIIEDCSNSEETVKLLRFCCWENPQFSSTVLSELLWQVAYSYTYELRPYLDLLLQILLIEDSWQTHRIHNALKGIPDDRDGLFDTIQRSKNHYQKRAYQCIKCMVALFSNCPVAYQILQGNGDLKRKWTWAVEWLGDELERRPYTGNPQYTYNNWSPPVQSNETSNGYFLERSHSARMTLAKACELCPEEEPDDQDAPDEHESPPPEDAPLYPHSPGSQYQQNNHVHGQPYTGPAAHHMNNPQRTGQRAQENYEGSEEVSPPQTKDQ
Sequence of UniProt O00487 (O00487 whole entry): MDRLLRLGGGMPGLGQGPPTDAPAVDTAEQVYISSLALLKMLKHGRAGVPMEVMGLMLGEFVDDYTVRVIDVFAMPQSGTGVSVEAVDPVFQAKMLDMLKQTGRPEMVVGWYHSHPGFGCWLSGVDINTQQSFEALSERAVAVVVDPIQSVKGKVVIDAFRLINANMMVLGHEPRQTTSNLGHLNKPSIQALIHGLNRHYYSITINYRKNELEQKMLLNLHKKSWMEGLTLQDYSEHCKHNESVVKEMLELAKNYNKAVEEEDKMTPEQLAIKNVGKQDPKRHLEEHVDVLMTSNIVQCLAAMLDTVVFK
Sequence of UniProt Q9H9J4 (Q9H9J4 whole entry): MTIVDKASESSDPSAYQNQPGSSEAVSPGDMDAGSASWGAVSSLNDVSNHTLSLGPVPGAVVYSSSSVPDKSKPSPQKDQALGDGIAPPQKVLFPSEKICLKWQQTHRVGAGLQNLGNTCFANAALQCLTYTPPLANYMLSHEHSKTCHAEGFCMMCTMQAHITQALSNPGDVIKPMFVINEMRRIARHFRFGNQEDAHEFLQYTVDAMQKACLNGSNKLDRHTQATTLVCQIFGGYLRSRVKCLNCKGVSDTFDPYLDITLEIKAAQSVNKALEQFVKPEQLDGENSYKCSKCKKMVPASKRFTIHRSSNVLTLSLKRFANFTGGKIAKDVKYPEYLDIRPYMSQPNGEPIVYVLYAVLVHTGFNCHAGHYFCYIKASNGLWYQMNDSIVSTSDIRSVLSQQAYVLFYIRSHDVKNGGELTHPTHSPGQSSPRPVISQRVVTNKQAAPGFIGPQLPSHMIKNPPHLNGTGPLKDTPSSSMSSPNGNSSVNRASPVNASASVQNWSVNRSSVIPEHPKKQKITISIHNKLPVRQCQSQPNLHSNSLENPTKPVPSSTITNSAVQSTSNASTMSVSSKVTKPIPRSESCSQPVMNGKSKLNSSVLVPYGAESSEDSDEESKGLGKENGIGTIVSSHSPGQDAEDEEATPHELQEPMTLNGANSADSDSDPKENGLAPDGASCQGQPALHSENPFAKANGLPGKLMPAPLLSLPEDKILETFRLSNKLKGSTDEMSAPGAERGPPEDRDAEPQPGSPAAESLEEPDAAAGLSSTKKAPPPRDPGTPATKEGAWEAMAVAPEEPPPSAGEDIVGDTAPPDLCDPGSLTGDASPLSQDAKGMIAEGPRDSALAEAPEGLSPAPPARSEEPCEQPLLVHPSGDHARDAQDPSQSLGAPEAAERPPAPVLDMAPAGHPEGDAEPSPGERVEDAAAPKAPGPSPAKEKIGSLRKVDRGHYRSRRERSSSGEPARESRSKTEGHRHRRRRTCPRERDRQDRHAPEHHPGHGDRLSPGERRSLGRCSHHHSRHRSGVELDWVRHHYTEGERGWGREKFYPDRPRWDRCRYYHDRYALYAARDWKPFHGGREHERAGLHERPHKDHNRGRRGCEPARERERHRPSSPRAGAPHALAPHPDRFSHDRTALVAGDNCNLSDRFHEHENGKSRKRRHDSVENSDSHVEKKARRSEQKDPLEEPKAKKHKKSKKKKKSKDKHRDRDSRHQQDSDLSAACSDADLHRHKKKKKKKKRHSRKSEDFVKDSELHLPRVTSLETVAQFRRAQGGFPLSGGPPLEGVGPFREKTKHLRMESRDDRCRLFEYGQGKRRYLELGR
Sequence of UniProt Q5T2D3 (Q5T2D3 whole entry): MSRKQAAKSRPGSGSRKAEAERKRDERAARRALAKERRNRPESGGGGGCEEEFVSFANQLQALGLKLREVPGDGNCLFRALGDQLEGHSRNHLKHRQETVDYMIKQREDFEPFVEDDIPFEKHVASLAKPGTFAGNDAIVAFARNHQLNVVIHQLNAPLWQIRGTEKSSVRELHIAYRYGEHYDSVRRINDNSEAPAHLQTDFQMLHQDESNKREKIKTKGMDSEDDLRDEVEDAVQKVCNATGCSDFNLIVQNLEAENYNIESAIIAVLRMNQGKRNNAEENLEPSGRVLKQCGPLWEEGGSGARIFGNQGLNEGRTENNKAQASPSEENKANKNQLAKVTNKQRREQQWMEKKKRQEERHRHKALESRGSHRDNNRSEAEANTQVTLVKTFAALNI

Target	log2 ratio of Biotin-Ahx-Ub-VS probe labelling
USP14 (UniProt P54578)	-0.544 (inactive)
USP4 (UniProt Q13107)	0.0716 (inactive)
UCHL5 (UniProt Q9Y5K5)	-0.735 (inactive)
UCHL1 (UniProt P09936)	-0.437 (inactive)
UniProt Q70EL2	-0.959 (inactive)
EIF3H (UniProt O15372)	-0.0626 (inactive)
UniProt Q9UGI0	-0.392 (inactive)
USP9X (UniProt Q93008)	-0.553 (inactive)
USP8 (UniProt P40818)	-0.488 (inactive)
USP7 (UniProt Q93009)	-0.769 (inactive)
UniProt O00487	-0.154 (inactive)
EIF3F (UniProt O00303)	-0.201 (inactive)
USP46 (UniProt P62068)	-0.515 (inactive)
USP54 (UniProt Q70EL1)	-1.29 (active)
UniProt Q5T2D3	-0.549 (inactive)
USP25 (UniProt Q9UHP3)	-1.05 (active)
USP39 (UniProt Q53GS9)	-0.137 (inactive)
USP15 (UniProt Q9Y4E8)	-0.611 (inactive)
USP42 (UniProt Q9H9J4)	0.101 (inactive)
FAM105A (UniProt Q9NUU6)	-0.255 (inactive)

same assay, conditions: compound concentration: 200uM; treatment time: 3 h

Target	log2 ratio of Biotin-Ahx-Ub-VS probe labelling
USP14 (UniProt P54578)	-0.62 (inactive)
USP4 (UniProt Q13107)	-1.72 (active)
UCHL5 (UniProt Q9Y5K5)	-1.33 (active)
UCHL1 (UniProt P09936)	-0.268 (inactive)
UniProt Q70EL2	-0.772 (inactive)
EIF3H (UniProt O15372)	-0.0695 (inactive)
UniProt Q9UGI0	-0.664 (inactive)
USP9X (UniProt Q93008)	-1.59 (active)
USP8 (UniProt P40818)	-0.321 (inactive)
USP7 (UniProt Q93009)	-1.62 (active)
UniProt O00487	-0.202 (inactive)
EIF3F (UniProt O00303)	0.0399 (inactive)
USP46 (UniProt P62068)	-0.89 (inactive)
USP54 (UniProt Q70EL1)	-0.985 (inactive)
UniProt Q5T2D3	-0.332 (inactive)
USP25 (UniProt Q9UHP3)	-0.67 (inactive)
USP39 (UniProt Q53GS9)	0.0162 (inactive)
USP15 (UniProt Q9Y4E8)	-0.533 (inactive)
USP42 (UniProt Q9H9J4)	0.171 (inactive)
FAM105A (UniProt Q9NUU6)	-0.114 (inactive)
